Growth data for 37 compounds are collected here from PubChem BioAssay (NCI).

About 83,000 compounds went through this panel and 20% of them were active in at least one assay; those are over-represented in the sample as a whole.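 How to read the values: 0–100, growth inhibition (40 = 60% inhibited); 0, no net growth; -100 to 0, cell death (-40 = 40% of starting cells died; -100 = all dead).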 Calls of active or inactive are those of the source. Rule for the calls: active = growth percent below 10; inactive = the rest.

This assay has as its system TK-10 renal. In words: NCI-60 one-dose screen, 48 h (100 = growth as untreated, 0 = no growth, -100 = all killed). The settings on record: 10 µM unless noted.
In the case of `COC(=O)[C@@H](C)C[C@H](Cc1ccccc1)NC(=O)c1nc([C@@H](C[C@H](C(C)C)N(C)C(=O)[C@@H](NC(=O)[C@H]2CCCN2C)C(C)C)OC(C)=O)sc1C`, the growth is 13.6% (inactive).

For `CCCCCSC1C2C(=O)C(Br)=CC13CCNc1c(O)c4c5c(c13)=[N+]2CCC=5C=N4` (configuration not stated), the growth is -52.4% (active). With `CC1=C(CCCOC(=O)CN)C2=C(C)C3(CC3)[C@@](C)(O)C(=O)C2=C1` the figure was 102% (inactive); with `COC(=O)CC[C@H](Cc1ccccc1)NC(=O)c1csc([C@@H](C[C@H](C(C)C)N(C)C(=O)[C@@H](NC(=O)[C@H]2CCCCN2C)C(C)C)OC(C)=O)n1`, 42.5% (inactive); with `COC(=O)CC12CC(NC(=O)c3csc([C@@H](C[C@H](C(C)C)N(C)C(=O)[C@@H](NC(=O)[C@H]4CCCCN4C)C(C)C)OC(C)=O)n3)(C1)C2`, 50.5% (inactive). For the compound `O=C1CNC(c2ccccc2)c2cc(Cl)ccc2N1` (configuration not stated), the growth is 93.2% (inactive).

Turning to `CC1(C)N=C(N)N=C(N)N1c1cccc(CCCCc2ccc(Cl)c(S(=O)(=O)F)c2)c1`, the growth is 55.5% (inactive). With `CC(=O)O[C@H](C[C@H](C(C)C)N(C)C(=O)[C@@H](NC(=O)[C@H]1CCCCN1C)C(C)C)c1nc(C(=O)N[C@@H](Cc2ccccc2)C[C@H](C)C(=O)O)c(C(C)C)s1` the figure was 61.6% (inactive); with `COC(=O)[C@@H](C)C[C@H](Cc1ccccc1)NC(=O)c1csc(CC[C@H](C(C)C)N(C)C(=O)[C@@H](NC(=O)[C@H]2CCCCN2C)C(C)C)n1`, 60.5% (inactive); with `CCOP(=O)(NC[C@H]1O[C@](O)(CO)[C@@H](O)[C@@H]1O)OCC`, 97.2% (inactive). In the case of `COc1cc([C@@H]2c3cc4c(cc3[C@H](OC(C)=O)[C@H]3COC(=O)[C@H]23)OCO4)cc(OC)c1OC` it was 65.9% (inactive); in that of `COC(=O)[C@@H](C)C[C@H](Cc1cn(C)c2ccccc12)NC(=O)c1csc([C@@H](C[C@H](C(C)C)N(C)C(=O)[C@@H](NC(=O)[C@H]2CCCCN2C)C(C)C)OC(C)=O)n1`, 28.1% (inactive). In the case of `CCOC(=O)[C@@H](C)C[C@H](Cc1ccccc1)NC(=O)c1csc([C@@H](C[C@H](C(C)C)N(C)C(=O)[C@@H](NC(=O)[C@H]2CCCCN2C)C(C)(C)C)OC(C)=O)n1` it was 49.2% (inactive); in that of `CC1=C(CCCNS(C)(=O)=O)C2=C(C)C3(CC3)[C@@](C)(O)C(=O)C2=C1`, -14.9% (active); in that of `COC(=O)[C@@H](C)C[C@H](Cc1ccccc1)NC(=O)c1cccc([C@@H](C[C@H](C(C)C)N(C)C(=O)[C@@H](NC(=O)[C@H]2CCCCN2C)C(C)C)OC(C)=O)n1`, 58.7% (inactive). In the case of `CNC(=O)Oc1ccc(C(C)(C)C)cc1OC(=O)NC`, the growth was 98.2% (inactive). With `CC1(C)C(C(=O)c2cn(CCCCF)c3ccccc23)C1(C)C` the figure was 102% (inactive); with `CC(=O)O[C@H](C[C@H](C(C)C)N(C)C(=O)[C@@H](NC(=O)[C@H]1CCCCN1C)C(C)C)c1nc(C(=O)NC2CCC(C(=O)O)CC2)cs1` (some centres not stated), 73.8% (inactive). With `CCCC[C@H](NC(=O)[C@H]1CCCN1C)C(=O)N(C)[C@H](C[C@@H](OC(C)=O)c1nc(C(=O)N[C@@H](Cc2ccccc2)C[C@H](C)C(=O)OCC)cs1)C(C)C` the figure was 16.4% (inactive); with `CCOC(=O)[C@@H](C)C[C@H](Cc1ccccc1)NC(=O)c1csc([C@@H](C[C@H](C(C)C)N(C)C(=O)CNC(=O)[C@H]2CCCCN2C)OC(C)=O)n1`, 65.7% (inactive). In the case of `COc1ccc([As]=[As]c2ccc(OC)c(NCS(=O)(=O)O)c2)cc1NCS(=O)(=O)O` (configuration not stated) it was -16.2% (active); in that of `CC1=C(CCCOC(=O)[C@H](N)CC(C)C)C2=C(C)C3(CC3)[C@@](C)(O)C(=O)C2=C1`, -19% (active). `O=[N+]([O-])c1cc(I)cc([N+](=O)[O-])c1`: the growth was 117% (inactive). `CC(=O)OC[C@]1(C)C=C2C(=O)[C@](C)(O)C3(CC3)C(C)=C2[C@H]1OC(=O)N(C)CCN(C)C(=O)OC(C)(C)C`: the growth was -8.19% (active). In the case of `CC[C@H](C)[C@H](NC(=O)[C@H]1CCCCN1C)C(=O)N(C)[C@H](CCc1nc(C(=O)N[C@@H](Cc2ccccc2)C[C@H](C)C(=O)OC)cs1)C(C)C` it was 54.3% (inactive); in that of `COc1ccc(Nc2ccc([N+](=O)[O-])cc2[N+](=O)[O-])cc1CN(CCCl)CCCl`, 56.7% (inactive). In the case of `COC(=O)CCc1c[nH]c2ccc(N(CCCl)CCCl)cc12` it was 90% (inactive); in that of `Nc1c(F)cc(-c2nc3cc(F)ccc3[se]2)cc1F`, 27.7% (inactive). In the case of `COC(=O)[C@@]1(C)CC[C@]2(C)CC[C@]3(C)C4=CC=C5C(=CC(=O)C(O)=C5C)[C@]4(C)CC[C@@]3(C)[C@@H]2C1` it was -95.7% (active). Consider `COC(=O)[C@@H](C)C[C@H](Cc1ccccc1)NC(=O)c1nc([C@@H](C[C@H](C(C)C)N(C)C(=O)[C@@H](NC(=O)[C@H]2CCCCN2C)C(C)C)OC(C)=O)sc1C`, for which the growth was 31.1% (inactive). In the case of `CC(=O)O[C@H](C[C@H](C(C)C)N(C)C(=O)[C@@H](NC(=O)[C@H]1CCCN1C)C(C)C)c1nc(C(=O)N[C@@H](Cc2ccccc2)C[C@H](C)C(=O)O)c(C)s1` it was 42.4% (inactive). With `CCOC(=O)[C@@H](C)C[C@H](Cc1ccccc1)NC(=O)c1csc([C@@H](C[C@H](C(C)C)N(C)C(=O)[C@H](CCC(C)C)NC(=O)[C@H]2CCCCN2C)OC(C)=O)n1` the figure was -5.17% (active); with `COC(=O)C12CC(NC(=O)c3csc([C@@H](C[C@H](C(C)C)N(C)C(=O)[C@@H](NC(=O)[C@H]4CCCCN4C)C(C)C)OC(C)=O)n3)(C1)C2`, 56.5% (inactive). `Clc1ccc2nnnn2n1`: the growth is 37.5% (inactive). As for `CC[C@H](C)[C@H](NC(=O)[C@H]1CCCCN1C)C(=O)N(C)[C@H](C[C@@H](O)c1nc(C(=O)N[C@@H](Cc2ccccc2)C[C@H](C)C(=O)O)cs1)C(C)C`, the growth was 91.9% (inactive). Regarding `N#C[S-].[Au+].c1ccc(CN2[CH-]N(Cc3ccccc3)C(c3ccccc3)=C2c2ccccc2)cc1`, the growth is 17.6% (inactive). In the case of `CCCCCCCCCCCCNC(c1ccccc1)C(O)c1ccccc1` (configuration not stated) it was 98.8% (inactive).
